For experiment [1], the target named is Calcium and integrin-binding protein 1 (Homo sapiens) (UniProt Q99828). Description: Primary qHTS for Identification of Calcium Integrin Binding Protein 1 (CIB1) Competitor (AID 1508620).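 Note: GST tagged CIB1 binding a fluorescein labelled alphaIIb integrin peptide tracer; top concentration of the series differs between compounds.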 The conditions noted are these: CIB1-GST / FITC-alphaIIb peptide fluorescence polarization; series mostly up to 57.7 µM. The method in brief: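 Fluorescence polarization competition: CIB1-GST (1 uM final) preincubated with compound 15 min at room temperature, then FITC-labeled alphaIIb peptide (100 nM final) added for another 15 min. Polarization read at Ex 480/Em 540.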
A general note: Quantitative high-throughput screening tests each substance at several concentrations.

The nature of experiment [2]: Primary qHTS for small molecule stabilizers of the endoplasmic reticulum resident proteome: Secreted ER Calcium Modulated Protein (SERCaMP) assay (AID 1508630). The conditions noted are these: SH-SY5Y GLuc-SERCaMP (Gaussia luciferase released on ER calcium loss) secretion, thapsigargin, luminescence; series mostly up to 38.4 µM. The method in brief: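 GLuc-SERCaMP-expressing SH-SY5Y cells, pretreated 16 h with compound, are challenged with thapsigargin to empty ER calcium stores; after 4 h, coelenterazine is added directly to the medium and luminescence is imaged.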

The target of experiment [3] is Cytochrome P450 2C9 (Homo sapiens) (UniProt P11712). Description: Cytochrome P450 family 2 subfamily C member 9 (CYP2C9) small molecule antagonists: luciferase biochemical (cell-free) qHTS assay (AID 1645842; active = well fitted curve in the direction sought with a large enough effect in the repeat runs; an effect the other way counts as inactive or inconclusive; note: nearly all actives have a fitted effect of over 55% in size; note: potency is the fitted concentration of half-maximal effect). The conditions noted are these: P450-Glo CYP2C9 enzyme assay, luciferin luminescence; series mostly up to 57.4 µM. The method in brief: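 Luminescence, after 20 min with luciferin detection reagent, reflected CYP2C9 turnover during a 1 h NADPH-driven reaction at 37C. Enzyme-substrate mix contained 0.4% bovine serum albumin and was preincubated with compound 10 min at room temperature.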

Experiment [4] addresses Cytochrome P450 2D6 (Homo sapiens) (UniProt P10635). Description: Cytochrome P450 family 2 subfamily D member 6 (CYP2D6) small molecule antagonists: luciferase biochemical (cell-free) qHTS assay (AID 1645840; active = well fitted curve in the direction sought with a large enough effect in the repeat runs; an effect the other way counts as inactive or inconclusive; note: nearly all actives have a fitted effect of over 55% in size; note: potency is the fitted concentration of half-maximal effect). The conditions noted are these: P450-Glo CYP2D6 enzyme, luciferin luminescence, 1 h; series mostly up to 57.4 µM. In outline: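 P450-Glo luminescent screen: recombinant CYP2D6 enzyme–proluciferin substrate mix preincubated with compound 10 min at room temperature, then NADPH regeneration added for 1 h at room temperature. Detection reagent added for 20 min; luciferin light read as relative luminescence units.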

For experiment [5], the target named is Cytochrome P450 3A4 (Homo sapiens) (UniProt P08684). Description: Cytochrome P450 family 3 subfamily A member 4 (CYP3A4) small molecule antagonists: luciferase qHTS assay (AID 1645841; active = well fitted curve in the direction sought with a large enough effect in the repeat runs; an effect the other way counts as inactive or inconclusive; note: nearly all actives have a fitted effect of over 45% in size). The conditions noted are these: P450-Glo CYP3A4 enzyme assay, luciferin luminescence; series mostly up to 57.4 µM. The method in brief:
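P450-Glo CYP3A4 enzyme with proluciferin substrate was preincubated with DMSO-dissolved compounds for 10 min at room temperature. NADPH regeneration solution started a 1 h reaction. Detection reagent stopped it, and luminescence was read after 20 min.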

The source of these data is PubChem BioAssay (NCATS).

Results filed as inconclusive are left out. A call without a number means that no potency is given here. Active and inactive are the calls of the source. Unless noted, calls come from the whole dose curve; as a rule, active = well fitted curve in the direction sought with a large enough effect; inconclusive = small, poorly fitted or top-dose-only effect, or another doubt; inactive = no such curve, though single readings can be large; an effect the other way counts as inactive or inconclusive.

Calcium and integrin-binding protein 1 (Homo sapiens), sequence (Q99828 whole entry, looked up): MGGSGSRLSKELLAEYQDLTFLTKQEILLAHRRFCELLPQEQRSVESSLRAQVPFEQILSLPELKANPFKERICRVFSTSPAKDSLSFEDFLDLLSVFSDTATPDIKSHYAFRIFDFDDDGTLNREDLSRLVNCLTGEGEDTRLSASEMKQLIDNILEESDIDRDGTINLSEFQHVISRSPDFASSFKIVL
Cytochrome P450 2D6 (Homo sapiens), sequence (P10635 whole entry, looked up): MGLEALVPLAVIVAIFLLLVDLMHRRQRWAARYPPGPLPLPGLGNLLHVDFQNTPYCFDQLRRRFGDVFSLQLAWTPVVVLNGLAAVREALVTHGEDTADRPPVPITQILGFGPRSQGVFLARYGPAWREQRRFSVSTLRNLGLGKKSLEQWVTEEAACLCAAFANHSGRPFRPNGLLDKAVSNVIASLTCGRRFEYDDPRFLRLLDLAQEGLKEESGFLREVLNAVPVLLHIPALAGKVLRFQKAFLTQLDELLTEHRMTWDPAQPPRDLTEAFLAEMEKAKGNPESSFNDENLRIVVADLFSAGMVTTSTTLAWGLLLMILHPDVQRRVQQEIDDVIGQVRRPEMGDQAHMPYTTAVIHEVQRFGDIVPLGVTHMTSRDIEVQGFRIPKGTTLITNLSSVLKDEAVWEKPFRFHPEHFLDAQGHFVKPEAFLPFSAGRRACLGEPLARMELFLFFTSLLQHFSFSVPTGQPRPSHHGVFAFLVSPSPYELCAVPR
Cytochrome P450 2C9 (Homo sapiens), sequence (P11712 whole entry, looked up): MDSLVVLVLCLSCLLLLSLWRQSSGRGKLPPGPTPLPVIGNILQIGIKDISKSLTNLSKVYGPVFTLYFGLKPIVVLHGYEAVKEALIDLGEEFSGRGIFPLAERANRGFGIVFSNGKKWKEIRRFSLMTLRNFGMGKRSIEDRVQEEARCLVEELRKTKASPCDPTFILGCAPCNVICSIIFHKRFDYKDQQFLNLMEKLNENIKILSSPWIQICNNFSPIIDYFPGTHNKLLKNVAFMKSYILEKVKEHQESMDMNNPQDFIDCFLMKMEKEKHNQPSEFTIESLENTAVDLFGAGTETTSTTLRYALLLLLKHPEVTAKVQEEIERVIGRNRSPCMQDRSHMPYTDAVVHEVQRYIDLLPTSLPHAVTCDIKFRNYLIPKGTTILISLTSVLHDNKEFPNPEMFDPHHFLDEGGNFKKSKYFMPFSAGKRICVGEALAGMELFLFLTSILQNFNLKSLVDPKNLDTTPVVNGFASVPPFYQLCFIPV
Cytochrome P450 3A4 (Homo sapiens), sequence (P08684 whole entry, looked up): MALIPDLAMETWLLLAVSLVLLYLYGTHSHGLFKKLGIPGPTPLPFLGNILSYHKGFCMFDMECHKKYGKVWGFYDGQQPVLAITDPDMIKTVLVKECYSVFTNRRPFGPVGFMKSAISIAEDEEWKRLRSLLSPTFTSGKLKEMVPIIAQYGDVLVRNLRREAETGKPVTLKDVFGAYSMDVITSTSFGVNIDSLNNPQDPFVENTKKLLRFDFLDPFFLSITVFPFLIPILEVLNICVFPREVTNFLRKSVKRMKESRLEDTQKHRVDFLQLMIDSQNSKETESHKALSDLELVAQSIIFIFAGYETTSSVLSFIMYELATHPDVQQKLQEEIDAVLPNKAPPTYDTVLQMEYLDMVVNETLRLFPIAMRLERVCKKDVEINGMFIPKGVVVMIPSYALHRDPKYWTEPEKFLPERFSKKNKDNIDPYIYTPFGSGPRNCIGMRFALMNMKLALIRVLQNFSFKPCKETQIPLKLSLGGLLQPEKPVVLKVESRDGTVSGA

With `CC1COC2(CCN(c3nc(=O)c4cc(C(F)(F)F)cc([N+](=O)[O-])c4s3)CC2)O1` (configuration not stated), the outcome in experiment [1] was inactive. Also, the Potency entry in experiment [2] and in experiment [3] was “inactive” in each case.
In the case of `Nc1nccc(Oc2ccc(NC(=O)c3c[nH]cc(-c4ccc(F)cc4)c3=O)cc2F)c1Cl`, in experiment [1], the result was inactive. Besides, the Potency entry in experiment [2] was “inactive”. Also, the Potency in experiment [4] is 3.38 µM (active); in experiment [3], 8.49 µM (active).
With `Nc1nc(Nc2ccc(S(N)(=O)=O)cc2)nn1C(=O)c1c(F)cccc1F`, the result in experiment [1] was inactive. In addition, the Potency result in experiment [2] and in experiment [4] was “inactive” each time. Moreover, the Potency in experiment [3] was 0.12 µM (active).
In the case of `Nc1ncnc2c1c(-c1cccc(OCc3ccccc3)c1)cn2C1CC(CN2CCCC2)C1` (configuration not stated), the result in experiment [1] was inactive. The Potency entry in experiment [2] is “inactive”. The Potency in experiment [3] is 16.9 µM (active).
With `C#Cc1cccc(Nc2ncnc3cc(OC)c(OCCCCCCC(=O)NO)cc23)c1`, in experiment [1], the outcome was inactive. Besides, in experiment [2], the Potency result is “inactive”. Besides, the Potency was 4.77 µM (active) in experiment [4] and 10.7 µM (active) in experiment [3].
For `C=C1C(=CC=C2CCC[C@]3(C)[C@@H]([C@H](C)C=C[C@H](C)C(C)C)CC[C@@H]23)C[C@@H](O)C[C@@H]1O`, the outcome in experiment [1] was inactive. Also, in experiment [2], the Potency result was “inactive”. The Potency in experiment [3] was 9.52 µM (active).
Regarding `c1ccc2c(CCNc3ccc(Nc4ccncc4)cc3)c[nH]c2c1`, the result in experiment [1] was inactive. The Potency result in experiment [2] is “inactive”. In addition, in experiment [3], the Potency is 2.68 µM (active).
With `CCn1cc(-c2ccnc3[nH]c(-c4cccc(CN(C)C)c4)cc23)c(-c2ccc(NC(=O)N(C)C)cc2)n1`, the outcome in experiment [1] was inactive. For the same molecule, in experiment [2], the Potency entry is “inactive”. Besides, the Potency in experiment [4] is 19 µM (active); in experiment [3] it was 21.3 µM (active).
As for `Cc1c(Cn2c(C)nc3c(C(=O)O)cc(N4CCOCC4)cc32)cccc1C(F)(F)F`, the outcome in experiment [1] was inactive. Also, the Potency result in experiment [2] and in experiment [3] was “inactive” in each case.
For `CNC(=O)c1ccc(-c2cnc3ncc(Cc4ccc5ncccc5c4)n3n2)cc1F`, the result in experiment [1] was inactive. Moreover, in experiment [2], the Potency result is “inactive”. For the same molecule, the Potency in experiment [3] was 2.13 µM (active).
As for `CNC(=O)c1c(F)cccc1Nc1nc(Nc2cc3c(cc2OC)CCN3C(=O)CN(C)C)nc2[nH]ccc12`, the result in experiment [1] was inactive. For the same molecule, the Potency result in experiment [2] was “inactive”. Moreover, in experiment [3], the Potency is 0.425 µM (active).
Take `Nc1ccc(S(=O)(=O)Nc2ncccn2)cc1`: the outcome in experiment [1] and in experiment [5] was inactive. Besides, the Potency result in experiment [2] and in experiment [3] was “inactive” throughout.
For the molecule `NC1(Cc2ccc(Cl)cc2)CCN(c2ncnc3[nH]ccc23)CC1`, the outcome in experiment [1] was inactive. Besides, the Potency entry in experiment [2] and in experiment [3] was “inactive” in each case.
Take `Cc1[nH]nc2ccc(-c3cncc(OC[C@@H](N)Cc4ccccc4)c3)cc12`: in experiment [1], the result was inactive. Further, in experiment [2], the Potency entry was “inactive”. For the same molecule, the values for the Potency in experiment [4] and in experiment [3] were 0.674 µM (active) and 9.52 µM (active), respectively.
For `CNC(=O)CN1CCC(Oc2cc3c(Nc4cccc(Cl)c4F)ncnc3cc2OC)CC1`, in experiment [1], the outcome was inactive. Moreover, in experiment [2], the Potency result was “inactive”. Further, the Potency in experiment [3] is 9.52 µM (active).
On to `CC(C)c1nn(-c2c(Cl)cccc2Cl)c2nc(Cc3ccc(OCCO)cc3)[nH]c(=O)c12`, for which the outcome in experiment [1] was inactive. The Potency entry in experiment [2] and in experiment [4] was “inactive” each time. Moreover, the Potency in experiment [3] is 5.35 µM (active).
Regarding `CN(C)Cc1c(C(=O)NCCOc2ccc(C(=O)NO)cc2)oc2ccccc12`, in experiment [1], the outcome was inactive. Moreover, the Potency entry in experiment [2] and in experiment [3] was “inactive” in each case. For the same molecule, in experiment [4], the Potency is 1.69 µM (active).
Turning to `COc1c(OCCCN2CCOCC2)ccc2c3n(c(=NC(=O)c4cnc(N)nc4)nc12)CCN3`, the result in experiment [1] and in experiment [5] was inactive. Also, the Potency result in experiment [2] and in experiment [3] was “inactive” in each case.
Regarding `CCCn1c(=O)c2[nH]c(-c3cnn(Cc4cccc(C(F)(F)F)c4)c3)nc2n(CC)c1=O`, in experiment [1], the result was inactive. In addition, the Potency entry in experiment [2], in experiment [4] and in experiment [3] was “inactive” throughout.
With `Cn1c(CNc2ccc(C(=N)N)cc2)nc2cc(C(=O)N(CCC(=O)O)c3ccccn3)ccc21`, the result in experiment [1] was inactive. Further, the Potency result in experiment [2] is “inactive”. Also, in experiment [3], the Potency is 10.7 µM (active).
As for `Nc1ccccc1NC(=O)c1ccc(CNc2nccc(-c3cccnc3)n2)cc1`, the result in experiment [1] was inactive. Also, the Potency result in experiment [2] was “inactive”. In addition, the Potency in experiment [4] is 4.77 µM (active); in experiment [3], 5.35 µM (active).
Take `COc1ccc(-n2nc(C(N)=O)c3c2C(=O)N(c2ccc(N4CCCCC4=O)cc2)CC3)cc1`: in experiment [1], the outcome was inactive. The Potency entry in experiment [2], in experiment [4] and in experiment [3] was “inactive” throughout.
As to `O=C(Nc1ncc(-c2cc(C(F)F)nn2-c2c(Cl)cccc2Cl)s1)C1CC1`, the outcome in experiment [1] was inactive. Moreover, the Potency entry in experiment [2] is “inactive”. Further, the Potency is 10.7 µM (active) in experiment [4] and 6.74 µM (active) in experiment [3].
In the case of `CNC(=O)c1ccccc1Nc1nc(Nc2ccc(N3CCOCC3)cc2OC)ncc1Cl`, the outcome in experiment [1] was inactive. In addition, the Potency entry in experiment [2] is “inactive”. The Potency in experiment [3] was 0.301 µM (active).
Take `COc1ccc2c(c1)CC[C@@H](CN(C)CC(=O)O)[C@H]2c1ccccc1`: the result in experiment [1] was inactive. The Potency result in experiment [2] and in experiment [3] was “inactive” each time.
Take `COc1cc2nccc(Oc3ccc(NC(=O)C4(C(=O)Nc5ccc(F)cc5)CC4)cc3)c2cc1OC`: in experiment [1], the result was inactive. The Potency result in experiment [2] and in experiment [4] was “inactive” each time. The Potency in experiment [3] is 2.68 µM (active).
